Legend:
Test in all cases: DAPPL (digital affinity profiling via proximity ligation, sequencing); 10 mM Tris-HCl pH 7.5, 50 mM NaCl, 1 mM DTT, 4% glycerol, room temperature, 30 min; GST-TFs on glutathione beads, 16-mer random dsDNA library, 0.1% formaldehyde crosslink after washing; high values mean tight binding
Conditions in all cases: protein: recombinant; tags: N-terminal GST; dsDNA, one strand shown
FLI1 = biological target: T1, FLI1 (Homo sapiens, UniProt Q01543 1-452)
T1 sequence: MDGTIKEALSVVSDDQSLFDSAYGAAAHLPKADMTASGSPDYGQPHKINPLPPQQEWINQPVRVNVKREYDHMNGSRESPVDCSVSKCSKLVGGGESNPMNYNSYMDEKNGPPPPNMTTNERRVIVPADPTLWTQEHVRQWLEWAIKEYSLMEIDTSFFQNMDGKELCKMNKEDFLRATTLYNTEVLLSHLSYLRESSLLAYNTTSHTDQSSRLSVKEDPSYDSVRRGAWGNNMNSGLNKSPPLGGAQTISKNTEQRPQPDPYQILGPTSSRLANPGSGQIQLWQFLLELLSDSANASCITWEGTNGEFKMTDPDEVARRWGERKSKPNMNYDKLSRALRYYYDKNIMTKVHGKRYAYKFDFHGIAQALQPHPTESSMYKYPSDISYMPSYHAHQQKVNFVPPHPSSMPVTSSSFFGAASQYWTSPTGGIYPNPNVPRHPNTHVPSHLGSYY
How it was run: (§1)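 Yeast served to express human transcription factors as GST fusions, which were then captured on glutathione beads and labelled with DNA barcodes. Pooled with a tag-only sample, they were incubated with 200 nmole of a 16-mer random double-stranded DNA library for 30 min at room temperature in Tris/NaCl/DTT/glycerol buffer, washed, crosslinked with 0.1% formaldehyde, ligated by proximity, amplified by PCR and sequenced. Dividing each hexamer's read frequency for a factor by its frequency for the tag-only sample gives the binding signal.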

ELK1 = biological target: T2, ELK1 (Homo sapiens, UniProt P19419 1-428)
T2 sequence: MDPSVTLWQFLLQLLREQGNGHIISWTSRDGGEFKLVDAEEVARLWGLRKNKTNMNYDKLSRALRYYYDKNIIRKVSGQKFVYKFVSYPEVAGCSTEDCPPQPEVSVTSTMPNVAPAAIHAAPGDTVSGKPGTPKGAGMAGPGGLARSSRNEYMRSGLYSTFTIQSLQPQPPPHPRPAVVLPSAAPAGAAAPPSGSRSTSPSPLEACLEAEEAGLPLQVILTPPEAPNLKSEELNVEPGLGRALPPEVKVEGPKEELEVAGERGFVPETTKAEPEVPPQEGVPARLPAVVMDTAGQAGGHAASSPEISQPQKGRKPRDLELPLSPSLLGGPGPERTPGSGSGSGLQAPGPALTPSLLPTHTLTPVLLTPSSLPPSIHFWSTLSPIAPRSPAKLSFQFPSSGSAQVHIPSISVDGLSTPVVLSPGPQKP
How it was run: as §1

GABPA = biological target: T3, GABPA (Homo sapiens, UniProt Q06546 1-454)
T3 sequence: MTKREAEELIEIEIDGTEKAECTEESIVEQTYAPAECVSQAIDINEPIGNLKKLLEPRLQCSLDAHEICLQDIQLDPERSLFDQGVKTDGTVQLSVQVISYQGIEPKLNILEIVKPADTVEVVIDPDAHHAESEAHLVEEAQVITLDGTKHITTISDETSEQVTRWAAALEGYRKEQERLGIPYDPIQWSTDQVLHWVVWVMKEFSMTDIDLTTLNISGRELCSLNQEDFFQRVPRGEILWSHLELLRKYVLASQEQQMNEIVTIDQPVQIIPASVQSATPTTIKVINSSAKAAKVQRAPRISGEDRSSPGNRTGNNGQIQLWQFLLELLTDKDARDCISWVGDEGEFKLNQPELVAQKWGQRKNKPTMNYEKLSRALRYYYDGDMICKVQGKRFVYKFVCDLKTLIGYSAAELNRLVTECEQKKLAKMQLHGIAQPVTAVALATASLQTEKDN
How it was run: as §1

ERG = biological target: T4, ERG (Homo sapiens, UniProt P11308 1-479)
T4 sequence: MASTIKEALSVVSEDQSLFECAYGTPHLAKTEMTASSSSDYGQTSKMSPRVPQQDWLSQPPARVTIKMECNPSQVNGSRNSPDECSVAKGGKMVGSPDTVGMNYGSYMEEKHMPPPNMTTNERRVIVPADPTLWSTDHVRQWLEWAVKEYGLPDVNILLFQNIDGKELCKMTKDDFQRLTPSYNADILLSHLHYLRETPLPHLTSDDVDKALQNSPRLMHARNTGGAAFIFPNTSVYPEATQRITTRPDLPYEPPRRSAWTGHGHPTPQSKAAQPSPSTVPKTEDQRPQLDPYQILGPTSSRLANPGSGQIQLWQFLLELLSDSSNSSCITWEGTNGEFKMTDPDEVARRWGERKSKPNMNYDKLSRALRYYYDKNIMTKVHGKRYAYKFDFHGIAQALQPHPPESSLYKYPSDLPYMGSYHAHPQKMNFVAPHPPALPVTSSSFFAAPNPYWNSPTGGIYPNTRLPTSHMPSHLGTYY
How it was run: as §1

ELF1 = ELF1 (Homo sapiens, UniProt P32519 1-619)
How it was run: as §1

EHF = biological target: T5, EHF (Homo sapiens, UniProt Q9NZC4 1-300)
T5 sequence: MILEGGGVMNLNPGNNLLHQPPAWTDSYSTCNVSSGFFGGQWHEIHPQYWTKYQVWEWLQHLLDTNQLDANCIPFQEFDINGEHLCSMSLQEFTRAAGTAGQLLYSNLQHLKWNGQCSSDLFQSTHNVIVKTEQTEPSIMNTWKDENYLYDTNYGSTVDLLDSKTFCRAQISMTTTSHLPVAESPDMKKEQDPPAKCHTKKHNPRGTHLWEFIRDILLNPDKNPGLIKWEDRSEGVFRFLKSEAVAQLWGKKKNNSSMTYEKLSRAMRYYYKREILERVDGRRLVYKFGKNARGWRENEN
How it was run: as §1

SPIB = SPIB (Homo sapiens, UniProt Q01892 1-262)
How it was run: as §1

ELK3 = biological target: T6, ELK3 (Homo sapiens, UniProt P41970 1-407)
T6 sequence: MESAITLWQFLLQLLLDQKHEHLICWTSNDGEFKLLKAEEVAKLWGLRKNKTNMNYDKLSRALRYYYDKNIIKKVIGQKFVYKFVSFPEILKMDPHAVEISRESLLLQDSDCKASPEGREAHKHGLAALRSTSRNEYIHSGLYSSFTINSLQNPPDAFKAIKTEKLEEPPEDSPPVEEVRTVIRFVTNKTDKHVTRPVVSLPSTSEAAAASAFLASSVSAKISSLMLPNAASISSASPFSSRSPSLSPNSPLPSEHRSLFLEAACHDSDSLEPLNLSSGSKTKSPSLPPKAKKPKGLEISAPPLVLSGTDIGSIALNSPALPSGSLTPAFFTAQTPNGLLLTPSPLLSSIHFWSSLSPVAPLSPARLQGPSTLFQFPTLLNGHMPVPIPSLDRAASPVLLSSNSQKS
How it was run: as §1

SPIC = biological target: T7, SPIC (Homo sapiens, UniProt Q8N5J4 1-248)
T7 sequence: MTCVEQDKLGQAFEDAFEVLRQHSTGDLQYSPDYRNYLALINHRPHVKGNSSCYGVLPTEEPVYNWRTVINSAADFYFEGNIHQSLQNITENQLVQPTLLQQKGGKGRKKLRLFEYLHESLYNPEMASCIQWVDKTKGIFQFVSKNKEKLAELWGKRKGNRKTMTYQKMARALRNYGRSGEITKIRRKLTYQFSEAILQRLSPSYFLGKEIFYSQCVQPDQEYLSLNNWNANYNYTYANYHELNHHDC
How it was run: as §1

ELF4 = ELF4 (Homo sapiens, UniProt Q99607 1-663)
How it was run: as §1

ELK4 = biological target: T8, ELK4 (Homo sapiens, UniProt P28324-2 1-405)
T8 sequence: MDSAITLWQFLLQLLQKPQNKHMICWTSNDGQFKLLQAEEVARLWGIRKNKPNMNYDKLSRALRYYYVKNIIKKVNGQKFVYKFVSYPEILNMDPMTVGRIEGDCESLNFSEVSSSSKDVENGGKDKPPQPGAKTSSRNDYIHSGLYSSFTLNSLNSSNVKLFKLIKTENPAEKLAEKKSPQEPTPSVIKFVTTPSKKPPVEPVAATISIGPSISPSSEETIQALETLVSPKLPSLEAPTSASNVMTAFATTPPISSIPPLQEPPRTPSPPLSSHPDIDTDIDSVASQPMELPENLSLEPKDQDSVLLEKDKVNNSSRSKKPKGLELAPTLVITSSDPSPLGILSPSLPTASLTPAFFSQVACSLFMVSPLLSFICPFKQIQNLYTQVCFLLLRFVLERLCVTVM
How it was run: as §1

ETV2 = biological target: T9, ETV2 (Homo sapiens, UniProt O00321 1-342)
T9 sequence: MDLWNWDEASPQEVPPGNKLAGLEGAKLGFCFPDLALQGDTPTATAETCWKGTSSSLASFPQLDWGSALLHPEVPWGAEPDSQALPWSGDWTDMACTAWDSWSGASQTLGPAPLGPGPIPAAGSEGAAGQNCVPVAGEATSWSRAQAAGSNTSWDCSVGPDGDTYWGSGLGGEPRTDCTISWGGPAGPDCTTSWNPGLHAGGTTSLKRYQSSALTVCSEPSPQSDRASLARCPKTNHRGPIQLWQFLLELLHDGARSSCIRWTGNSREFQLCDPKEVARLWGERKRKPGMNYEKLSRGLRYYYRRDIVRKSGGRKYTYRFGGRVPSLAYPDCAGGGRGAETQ
How it was run: as §1

ELF3 = biological target: T10, ELF3 (Homo sapiens, UniProt P78545 1-371)
T10 sequence: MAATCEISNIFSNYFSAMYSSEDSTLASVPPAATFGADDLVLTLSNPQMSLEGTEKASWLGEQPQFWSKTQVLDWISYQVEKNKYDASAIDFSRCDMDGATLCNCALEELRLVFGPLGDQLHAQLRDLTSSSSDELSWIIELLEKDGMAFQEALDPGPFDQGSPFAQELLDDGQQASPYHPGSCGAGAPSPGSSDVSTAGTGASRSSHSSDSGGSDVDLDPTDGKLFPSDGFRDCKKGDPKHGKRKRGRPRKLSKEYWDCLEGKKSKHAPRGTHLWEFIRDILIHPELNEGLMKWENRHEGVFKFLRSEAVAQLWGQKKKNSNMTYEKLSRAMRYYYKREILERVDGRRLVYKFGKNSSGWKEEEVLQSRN
How it was run: as §1

ETV1 = ETV1 (Homo sapiens, UniProt P50549 1-477)
How it was run: as §1

ERF = biological target: T11, ERF (Homo sapiens, UniProt P50548 1-548)
T11 sequence: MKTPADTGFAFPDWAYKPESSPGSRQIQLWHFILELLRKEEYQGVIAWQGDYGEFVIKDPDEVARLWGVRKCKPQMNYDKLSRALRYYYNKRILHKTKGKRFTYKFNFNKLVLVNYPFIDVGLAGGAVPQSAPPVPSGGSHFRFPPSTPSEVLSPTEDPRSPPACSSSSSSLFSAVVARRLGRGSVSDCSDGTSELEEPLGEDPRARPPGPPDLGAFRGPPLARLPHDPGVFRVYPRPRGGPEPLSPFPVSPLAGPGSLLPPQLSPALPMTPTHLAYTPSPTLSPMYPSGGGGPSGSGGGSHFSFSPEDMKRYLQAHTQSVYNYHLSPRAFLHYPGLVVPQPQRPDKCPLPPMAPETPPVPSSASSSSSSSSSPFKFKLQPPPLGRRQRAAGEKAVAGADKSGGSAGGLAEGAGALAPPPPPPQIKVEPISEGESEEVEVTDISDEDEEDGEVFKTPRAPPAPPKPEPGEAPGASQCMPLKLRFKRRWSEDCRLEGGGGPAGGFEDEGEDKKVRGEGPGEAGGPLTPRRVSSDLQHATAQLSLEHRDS
How it was run: as §1

ETV3L = biological target: T12, ETV3L (Homo sapiens, UniProt Q6ZN32 1-361)
T12 sequence: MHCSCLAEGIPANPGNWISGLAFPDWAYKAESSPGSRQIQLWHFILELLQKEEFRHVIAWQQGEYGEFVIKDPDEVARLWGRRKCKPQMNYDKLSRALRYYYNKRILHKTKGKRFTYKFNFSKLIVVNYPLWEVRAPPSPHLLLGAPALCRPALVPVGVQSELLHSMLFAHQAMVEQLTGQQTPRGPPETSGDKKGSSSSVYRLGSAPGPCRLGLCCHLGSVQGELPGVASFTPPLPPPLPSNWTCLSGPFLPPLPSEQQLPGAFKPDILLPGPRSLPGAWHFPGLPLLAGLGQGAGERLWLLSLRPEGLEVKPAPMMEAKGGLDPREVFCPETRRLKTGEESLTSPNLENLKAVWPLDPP
How it was run: as §1

ETV3 = biological target: T13, ETV3 (Homo sapiens, UniProt P41162-2 1-143)
T13 sequence: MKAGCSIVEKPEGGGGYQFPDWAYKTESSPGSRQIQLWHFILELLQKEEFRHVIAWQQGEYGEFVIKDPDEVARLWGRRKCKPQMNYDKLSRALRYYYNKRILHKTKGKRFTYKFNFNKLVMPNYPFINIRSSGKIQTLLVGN
How it was run: as §1

ETV6 = ETV6 (Homo sapiens, UniProt P41212 1-452)
How it was run: as §1

SPIB, sequence (Q01892 whole entry): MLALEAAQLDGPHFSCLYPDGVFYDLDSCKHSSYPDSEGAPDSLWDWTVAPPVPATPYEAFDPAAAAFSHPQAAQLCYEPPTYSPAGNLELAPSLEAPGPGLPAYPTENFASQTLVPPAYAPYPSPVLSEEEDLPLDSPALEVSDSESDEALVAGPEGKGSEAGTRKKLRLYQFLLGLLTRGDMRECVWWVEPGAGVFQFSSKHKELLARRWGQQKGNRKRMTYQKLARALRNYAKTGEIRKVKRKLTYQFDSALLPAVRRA
ETV1, sequence (P50549 whole entry): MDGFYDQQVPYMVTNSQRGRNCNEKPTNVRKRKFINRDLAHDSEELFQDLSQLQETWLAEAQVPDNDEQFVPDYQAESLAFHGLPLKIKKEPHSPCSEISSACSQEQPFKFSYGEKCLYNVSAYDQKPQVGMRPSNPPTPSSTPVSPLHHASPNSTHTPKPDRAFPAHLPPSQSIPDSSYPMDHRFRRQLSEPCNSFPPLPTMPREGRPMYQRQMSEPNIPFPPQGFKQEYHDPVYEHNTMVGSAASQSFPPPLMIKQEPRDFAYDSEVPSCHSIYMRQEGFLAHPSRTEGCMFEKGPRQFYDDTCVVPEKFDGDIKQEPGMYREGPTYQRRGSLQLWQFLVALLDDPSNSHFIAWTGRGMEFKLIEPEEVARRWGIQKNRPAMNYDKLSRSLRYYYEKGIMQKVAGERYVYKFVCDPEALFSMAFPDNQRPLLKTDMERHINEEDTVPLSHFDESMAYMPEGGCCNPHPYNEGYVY
ETV6, sequence (P41212 whole entry): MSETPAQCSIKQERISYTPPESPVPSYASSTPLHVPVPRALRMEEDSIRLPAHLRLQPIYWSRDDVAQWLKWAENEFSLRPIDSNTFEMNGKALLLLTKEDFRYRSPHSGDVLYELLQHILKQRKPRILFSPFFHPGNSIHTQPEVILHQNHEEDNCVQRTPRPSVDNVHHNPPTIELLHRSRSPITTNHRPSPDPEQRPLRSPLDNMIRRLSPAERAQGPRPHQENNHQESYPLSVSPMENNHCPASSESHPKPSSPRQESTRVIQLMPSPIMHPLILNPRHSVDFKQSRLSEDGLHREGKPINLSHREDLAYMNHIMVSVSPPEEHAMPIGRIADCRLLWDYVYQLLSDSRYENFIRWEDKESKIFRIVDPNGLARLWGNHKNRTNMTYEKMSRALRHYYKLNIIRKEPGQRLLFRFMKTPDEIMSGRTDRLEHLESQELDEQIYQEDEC
ELF4, sequence (Q99607 whole entry): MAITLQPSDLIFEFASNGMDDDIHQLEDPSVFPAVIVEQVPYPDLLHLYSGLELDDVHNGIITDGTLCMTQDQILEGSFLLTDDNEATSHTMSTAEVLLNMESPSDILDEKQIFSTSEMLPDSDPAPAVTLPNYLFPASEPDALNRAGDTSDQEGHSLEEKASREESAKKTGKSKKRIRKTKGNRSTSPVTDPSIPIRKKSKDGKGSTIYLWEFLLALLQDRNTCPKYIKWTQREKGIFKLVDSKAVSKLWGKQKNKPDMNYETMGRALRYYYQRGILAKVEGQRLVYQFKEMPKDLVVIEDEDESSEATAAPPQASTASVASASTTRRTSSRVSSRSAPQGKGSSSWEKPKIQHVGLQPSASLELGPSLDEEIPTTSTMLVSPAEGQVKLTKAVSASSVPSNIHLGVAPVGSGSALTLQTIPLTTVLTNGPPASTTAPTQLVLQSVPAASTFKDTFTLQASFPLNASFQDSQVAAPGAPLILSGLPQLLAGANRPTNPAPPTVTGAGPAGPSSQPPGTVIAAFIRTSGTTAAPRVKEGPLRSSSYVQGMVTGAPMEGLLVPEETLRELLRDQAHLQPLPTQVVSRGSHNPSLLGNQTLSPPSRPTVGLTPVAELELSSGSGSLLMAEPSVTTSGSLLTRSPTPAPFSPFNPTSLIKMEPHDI
ELF1, sequence (P32519 whole entry): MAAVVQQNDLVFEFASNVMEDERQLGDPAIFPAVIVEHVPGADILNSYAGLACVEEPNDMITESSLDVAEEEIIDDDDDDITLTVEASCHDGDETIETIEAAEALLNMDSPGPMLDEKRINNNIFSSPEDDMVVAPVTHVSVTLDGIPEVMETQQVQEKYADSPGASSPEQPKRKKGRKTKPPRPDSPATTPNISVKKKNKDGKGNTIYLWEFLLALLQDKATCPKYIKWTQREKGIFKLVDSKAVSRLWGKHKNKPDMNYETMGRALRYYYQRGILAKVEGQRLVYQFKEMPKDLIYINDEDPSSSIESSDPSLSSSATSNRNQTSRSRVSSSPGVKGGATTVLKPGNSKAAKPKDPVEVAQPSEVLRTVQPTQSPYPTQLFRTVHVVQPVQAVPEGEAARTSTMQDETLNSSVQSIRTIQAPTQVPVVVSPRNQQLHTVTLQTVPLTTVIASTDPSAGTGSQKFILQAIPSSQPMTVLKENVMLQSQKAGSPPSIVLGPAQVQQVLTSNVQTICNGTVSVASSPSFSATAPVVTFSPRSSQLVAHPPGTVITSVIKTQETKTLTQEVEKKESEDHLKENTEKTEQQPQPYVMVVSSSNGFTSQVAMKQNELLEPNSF

With ATGGGG the binding signal (FLI1) was 1.11 fold enrichment (6-mer frequency, TF over GST control), the binding signal (ELK1) was 1.09 fold enrichment (6-mer frequency, TF over GST control) and the binding signal (GABPA) was 1.08 fold enrichment (6-mer frequency, TF over GST control). For the same sequence, the binding signal (ERG) was 1.07 fold enrichment (6-mer frequency, TF over GST control), the binding signal (ELF1) was 1.06 fold enrichment (6-mer frequency, TF over GST control) and the binding signal (EHF) was 1.11 fold enrichment (6-mer frequency, TF over GST control). For the same sequence, the binding signal (SPIB) was 1.14 fold enrichment (6-mer frequency, TF over GST control), the binding signal (ELK3) was 1.05 fold enrichment (6-mer frequency, TF over GST control) and the binding signal (SPIC) was 1.16 fold enrichment (6-mer frequency, TF over GST control). The binding signal (ELF4) was 1.02 fold enrichment (6-mer frequency, TF over GST control), the binding signal (ELK4) was 1.03 fold enrichment (6-mer frequency, TF over GST control) and the binding signal (ETV2) was 1.16 fold enrichment (6-mer frequency, TF over GST control). The binding signal (ELF3) was 1.06 fold enrichment (6-mer frequency, TF over GST control), the binding signal (ETV1) was 1.15 fold enrichment (6-mer frequency, TF over GST control) and the binding signal (ERF) was 1.08 fold enrichment (6-mer frequency, TF over GST control). For the same sequence, the binding signal (ETV3L) was 1.16 fold enrichment (6-mer frequency, TF over GST control), the binding signal (ETV3) was 1.13 fold enrichment (6-mer frequency, TF over GST control) and the binding signal (ETV6) was 1.18 fold enrichment (6-mer frequency, TF over GST control).

Source: paper PMC7862700, “An all-to-all approach to the identification of sequence-specific readers for epigenetic DNA modifications on cytosine”
